Measured values published in PubChem BioAssay.
Calls of active or inactive are those of the source. Rule as the data show it: active = fold change permeability below about 0.7 or above about 1.3; inactive = in between.

Test: modulators of brain endothelial barrier permeability, primary screen, cell-based, FITC-avidin fluorescence, HTS (AID 1963498); also: test concentration not given here
Conditions: actives lie on both sides
In the case of O=c1cc(-c2ccccc2)oc2c(O)c(O)ccc12, the fold change permeability is reported as 1.5 (active).
With O=C(CCCCCN1CCN(c2ccccc2-c2ccccc2)CC1)NC1CCCc2ccccc21 (stereo not drawn) the fold change permeability was 1.1 (inactive).
For CN1C2CCC1CC(OC(c1ccccc1)c1ccccc1)C2 (stereo not drawn), the fold change permeability was 1.7 (active).
In the case of COc1cc(C(C)=O)ccc1OCCCN1CCC(c2noc3cc(F)ccc23)CC1, the fold change permeability is reported as 1.3 (active).
For CN1CCN(C2=Nc3cc(Cl)ccc3Nc3ccccc32)CC1, the fold change permeability was 1.2 (inactive).
For O=C(O)c1cccnc1C(=O)O, the fold change permeability was 1.1 (inactive).
For O=C(Cc1ccccc1)Nc1nnc(CCSCCc2nnc(NC(=O)Cc3ccccc3)s2)s1, the fold change permeability was 1.5 (active).
With CCCC[C@@]1(C2CCCC2)Cc2cc(OCC(=O)O)c(Cl)c(Cl)c2C1=O the fold change permeability was 1.6 (active).
In the case of O=C1Cc2cc(CCN3CCN(c4nsc5ccccc45)CC3)c(Cl)cc2N1, the fold change permeability is reported as 0.9 (inactive).
In the case of NC12CC3CC(CC(C3)C1)C2, the fold change permeability is reported as 0.9 (inactive).
For CN(C)C(=O)Oc1cccc([N+](C)(C)C)c1, the fold change permeability was 0.8 (inactive).
With Cc1ccccc1N1CCN(CCc2nnc3n2CCCC3)CC1 the fold change permeability was 0.9 (inactive).
In the case of Cn1c(=O)c2c(ncn2CC2OCCO2)n(C)c1=O, the fold change permeability is reported as 1 (inactive).
In the case of COc1ccccc1N1CCN(CCN(C(=O)c2ccc(F)cc2)c2ccccn2)CC1, the fold change permeability is reported as 0.8 (inactive).
With O=C(O)CNC(=O)C(CS)Cc1ccccc1 (stereo not drawn) the fold change permeability was 0.6 (active).
In the case of N[C@@H](Cc1c[nH]c2ccc(O)cc12)C(=O)O, the fold change permeability is reported as 1 (inactive).
With CN1CCc2cccc3c2[C@H]1Cc1ccc(O)c(O)c1-3 the fold change permeability was 1 (inactive).
With CC(C)[C@H]1C(=O)N[C@@H](CCCN=C(N)N)C(=O)NCC(=O)N[C@@H](CC(=O)O)C(=O)N[C@H](Cc2ccccc2)C(=O)N1C the fold change permeability was 1.2 (inactive).
